Consider 36 targets from the supplement of paper PMC11006884.

Targets with a hit are over-represented here; the source holds about 6,500 in all. About 2% of all pairs of compound and target were hits.

UniProt Q53H80, sequence (Q53H80 whole entry): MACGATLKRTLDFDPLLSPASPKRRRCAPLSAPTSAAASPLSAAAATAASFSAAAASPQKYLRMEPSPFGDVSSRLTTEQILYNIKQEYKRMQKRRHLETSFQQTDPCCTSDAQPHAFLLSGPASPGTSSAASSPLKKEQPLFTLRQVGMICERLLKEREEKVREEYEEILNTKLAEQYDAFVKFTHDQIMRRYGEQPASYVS
UniProt Q05639, sequence (Q05639 whole entry, looked up): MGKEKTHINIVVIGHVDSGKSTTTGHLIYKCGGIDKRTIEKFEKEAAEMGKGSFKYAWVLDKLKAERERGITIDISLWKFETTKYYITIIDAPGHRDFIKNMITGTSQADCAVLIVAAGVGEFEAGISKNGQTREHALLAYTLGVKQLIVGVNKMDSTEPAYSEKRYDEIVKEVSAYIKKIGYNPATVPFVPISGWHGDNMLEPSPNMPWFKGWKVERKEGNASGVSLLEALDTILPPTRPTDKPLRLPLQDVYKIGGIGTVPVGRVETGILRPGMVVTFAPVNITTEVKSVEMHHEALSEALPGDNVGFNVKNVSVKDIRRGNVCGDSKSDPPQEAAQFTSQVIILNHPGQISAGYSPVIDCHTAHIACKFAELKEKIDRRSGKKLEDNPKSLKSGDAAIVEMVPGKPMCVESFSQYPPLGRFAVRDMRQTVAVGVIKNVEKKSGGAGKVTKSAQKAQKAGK
UniProt Q14738, sequence (Q14738 whole entry): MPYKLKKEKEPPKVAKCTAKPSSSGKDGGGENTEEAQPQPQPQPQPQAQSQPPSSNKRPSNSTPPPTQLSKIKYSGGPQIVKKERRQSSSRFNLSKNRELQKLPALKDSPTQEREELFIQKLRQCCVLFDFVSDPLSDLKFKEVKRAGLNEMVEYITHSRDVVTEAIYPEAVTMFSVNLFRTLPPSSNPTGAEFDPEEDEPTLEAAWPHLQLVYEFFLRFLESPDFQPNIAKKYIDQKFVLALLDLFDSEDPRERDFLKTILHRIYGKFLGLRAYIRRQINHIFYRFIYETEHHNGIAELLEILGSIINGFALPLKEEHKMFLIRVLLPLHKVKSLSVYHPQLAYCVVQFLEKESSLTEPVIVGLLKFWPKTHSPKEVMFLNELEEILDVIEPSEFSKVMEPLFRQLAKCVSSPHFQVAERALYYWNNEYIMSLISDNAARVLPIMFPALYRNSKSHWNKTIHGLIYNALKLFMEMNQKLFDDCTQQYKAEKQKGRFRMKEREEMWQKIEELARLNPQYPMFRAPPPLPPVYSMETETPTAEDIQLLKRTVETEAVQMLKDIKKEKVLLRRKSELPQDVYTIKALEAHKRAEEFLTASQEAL
UniProt Q5JTH9, sequence (Q5JTH9 whole entry, looked up): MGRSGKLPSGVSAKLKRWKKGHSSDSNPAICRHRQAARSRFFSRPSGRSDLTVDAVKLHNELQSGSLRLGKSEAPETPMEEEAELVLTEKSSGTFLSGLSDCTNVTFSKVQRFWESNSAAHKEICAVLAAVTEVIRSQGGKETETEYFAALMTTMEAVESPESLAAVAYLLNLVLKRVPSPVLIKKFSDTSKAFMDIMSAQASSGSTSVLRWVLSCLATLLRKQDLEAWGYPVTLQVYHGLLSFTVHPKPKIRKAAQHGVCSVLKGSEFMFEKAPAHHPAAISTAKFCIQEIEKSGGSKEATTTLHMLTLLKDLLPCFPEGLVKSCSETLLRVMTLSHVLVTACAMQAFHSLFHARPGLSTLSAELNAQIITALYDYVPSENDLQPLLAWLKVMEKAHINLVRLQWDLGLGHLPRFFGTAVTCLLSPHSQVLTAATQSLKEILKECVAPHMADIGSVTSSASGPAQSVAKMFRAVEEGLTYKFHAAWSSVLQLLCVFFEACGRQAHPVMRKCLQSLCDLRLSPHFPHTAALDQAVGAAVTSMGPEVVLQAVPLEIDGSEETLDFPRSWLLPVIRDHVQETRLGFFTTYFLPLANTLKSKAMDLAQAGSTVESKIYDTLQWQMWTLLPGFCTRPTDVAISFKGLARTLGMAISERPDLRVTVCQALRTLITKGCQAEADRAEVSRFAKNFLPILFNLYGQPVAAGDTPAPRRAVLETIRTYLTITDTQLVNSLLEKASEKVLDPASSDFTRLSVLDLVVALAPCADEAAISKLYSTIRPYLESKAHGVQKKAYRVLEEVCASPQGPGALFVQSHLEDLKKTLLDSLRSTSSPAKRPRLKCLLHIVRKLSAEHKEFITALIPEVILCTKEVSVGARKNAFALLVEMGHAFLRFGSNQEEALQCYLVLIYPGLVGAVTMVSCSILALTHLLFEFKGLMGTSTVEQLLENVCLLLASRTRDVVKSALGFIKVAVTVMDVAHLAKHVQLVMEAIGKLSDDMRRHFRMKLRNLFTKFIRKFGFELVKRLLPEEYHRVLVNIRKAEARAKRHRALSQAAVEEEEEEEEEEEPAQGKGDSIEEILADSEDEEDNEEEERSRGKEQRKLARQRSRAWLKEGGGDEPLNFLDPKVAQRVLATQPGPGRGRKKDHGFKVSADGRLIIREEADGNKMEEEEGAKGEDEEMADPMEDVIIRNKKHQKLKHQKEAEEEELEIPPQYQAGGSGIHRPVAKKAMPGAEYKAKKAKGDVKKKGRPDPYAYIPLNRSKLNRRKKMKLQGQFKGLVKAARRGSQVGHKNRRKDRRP
UniProt Q14C86, sequence (Q14C86 whole entry, looked up): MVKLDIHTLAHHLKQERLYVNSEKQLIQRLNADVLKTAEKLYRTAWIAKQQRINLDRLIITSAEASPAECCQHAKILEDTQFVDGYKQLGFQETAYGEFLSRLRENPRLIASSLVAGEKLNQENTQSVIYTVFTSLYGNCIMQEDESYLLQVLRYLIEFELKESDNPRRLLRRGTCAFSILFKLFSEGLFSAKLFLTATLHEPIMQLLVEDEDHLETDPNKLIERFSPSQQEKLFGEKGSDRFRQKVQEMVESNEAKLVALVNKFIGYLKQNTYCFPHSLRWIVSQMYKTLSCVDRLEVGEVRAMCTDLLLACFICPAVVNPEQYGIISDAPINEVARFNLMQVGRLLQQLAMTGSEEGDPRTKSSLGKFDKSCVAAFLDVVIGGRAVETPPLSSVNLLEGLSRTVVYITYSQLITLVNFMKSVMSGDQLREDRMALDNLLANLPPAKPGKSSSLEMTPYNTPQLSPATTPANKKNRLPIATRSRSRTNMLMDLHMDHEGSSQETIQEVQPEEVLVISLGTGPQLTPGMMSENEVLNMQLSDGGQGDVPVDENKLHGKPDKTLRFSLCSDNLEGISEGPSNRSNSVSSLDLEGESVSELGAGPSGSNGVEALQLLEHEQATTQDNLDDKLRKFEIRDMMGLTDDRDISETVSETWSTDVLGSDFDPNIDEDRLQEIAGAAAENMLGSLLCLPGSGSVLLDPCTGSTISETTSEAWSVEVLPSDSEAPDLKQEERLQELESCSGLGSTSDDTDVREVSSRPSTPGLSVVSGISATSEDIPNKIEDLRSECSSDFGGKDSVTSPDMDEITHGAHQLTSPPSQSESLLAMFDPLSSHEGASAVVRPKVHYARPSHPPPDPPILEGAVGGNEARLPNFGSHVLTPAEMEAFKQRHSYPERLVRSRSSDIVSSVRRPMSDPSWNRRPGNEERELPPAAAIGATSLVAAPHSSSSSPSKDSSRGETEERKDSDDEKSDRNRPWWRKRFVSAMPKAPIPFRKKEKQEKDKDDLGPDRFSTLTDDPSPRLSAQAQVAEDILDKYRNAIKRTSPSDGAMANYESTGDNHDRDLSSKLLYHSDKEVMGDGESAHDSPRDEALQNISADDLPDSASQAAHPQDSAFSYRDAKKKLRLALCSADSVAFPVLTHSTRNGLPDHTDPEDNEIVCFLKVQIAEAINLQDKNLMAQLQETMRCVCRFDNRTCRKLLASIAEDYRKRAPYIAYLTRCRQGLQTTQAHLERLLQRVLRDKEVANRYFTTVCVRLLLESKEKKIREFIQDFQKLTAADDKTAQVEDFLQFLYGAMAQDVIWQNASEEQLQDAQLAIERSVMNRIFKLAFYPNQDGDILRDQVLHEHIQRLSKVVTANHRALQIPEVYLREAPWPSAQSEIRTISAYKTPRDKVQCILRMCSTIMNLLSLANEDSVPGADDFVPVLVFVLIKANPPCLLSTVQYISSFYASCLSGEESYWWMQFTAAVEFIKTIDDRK
UniProt P54278, sequence (P54278 whole entry, looked up): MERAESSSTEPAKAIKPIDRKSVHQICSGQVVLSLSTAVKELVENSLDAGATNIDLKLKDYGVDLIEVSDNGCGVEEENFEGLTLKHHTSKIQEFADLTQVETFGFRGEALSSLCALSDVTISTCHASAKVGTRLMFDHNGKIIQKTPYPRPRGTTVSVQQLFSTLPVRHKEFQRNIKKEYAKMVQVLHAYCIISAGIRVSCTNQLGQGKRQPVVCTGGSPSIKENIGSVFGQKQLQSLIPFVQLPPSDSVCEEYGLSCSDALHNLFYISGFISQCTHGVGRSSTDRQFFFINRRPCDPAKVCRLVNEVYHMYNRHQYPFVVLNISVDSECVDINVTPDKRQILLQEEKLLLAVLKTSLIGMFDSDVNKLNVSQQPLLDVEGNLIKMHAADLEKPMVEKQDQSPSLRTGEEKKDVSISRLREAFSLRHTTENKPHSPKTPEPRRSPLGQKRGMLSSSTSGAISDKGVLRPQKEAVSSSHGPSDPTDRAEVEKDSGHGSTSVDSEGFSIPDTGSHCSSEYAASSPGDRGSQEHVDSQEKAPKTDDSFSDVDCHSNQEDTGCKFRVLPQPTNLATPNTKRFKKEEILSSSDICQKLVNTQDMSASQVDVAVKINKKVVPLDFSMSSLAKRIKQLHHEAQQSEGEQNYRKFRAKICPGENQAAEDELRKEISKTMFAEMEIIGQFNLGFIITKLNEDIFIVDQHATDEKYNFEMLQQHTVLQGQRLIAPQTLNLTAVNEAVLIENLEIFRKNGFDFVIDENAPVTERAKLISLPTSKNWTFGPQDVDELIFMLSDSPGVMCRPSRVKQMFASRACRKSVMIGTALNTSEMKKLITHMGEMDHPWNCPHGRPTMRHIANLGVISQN

Compound in this assay: COC(=O)C#Cc1ccccc1 [methyl 3-phenylpropiolate]
Kind of assay: log2 ratio of iodoacetamide-alkyne labeling of the cysteine site, DMSO over compound (competition); higher = stronger covalent engagement of the cysteine by the compound, active = 1 or more. The settings on record: 500 µM; treatment time 1 h; system: HEK293T cell lysate. The gist of the method: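 HEK293T lysate (2 mg/mL) was incubated with electrophile (500 µM) or vehicle for 1 h at ambient temperature and then with iodoacetamide alkyne for 1 h. Labelled proteins were clicked to sCIP-TMT reagents, pooled, digested, enriched on streptavidin and measured by Orbitrap Eclipse LC-MS/MS with FAIMS, with FragPipe quantification. The per-cysteine log2 competition ratio is mean control-channel reporter intensity over mean compound-channel reporter intensity. Across three replicates with duplicate channels, cysteines quantified in only one replicate were excluded.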
Turning to AKAP13 C683 (UniProt Q12802), the “log2 ratio of iodoacetamide-alkyne labeling” value (“log2 ratio” for short) was 0.255 (inactive).
With GAPVD1 C568 (UniProt Q14C86), the “log2 ratio” value is 0.475 (inactive).
For SQSTM1 C113 (UniProt Q13501), the “log2 ratio” value is 1.2 (active).
Take RING1 C69 (UniProt Q06587): the “log2 ratio” value was 0.171 (inactive).
Take USP14 C415 (UniProt P54578): the “log2 ratio” value was -0.369 (inactive).
On to COASY C144 (UniProt Q13057), for which the “log2 ratio” value is 1.16 (active).
With PPP5C C452 (UniProt P53041), the “log2 ratio” value is 0.0827 (inactive).
In the case of TJP1 C1727 (UniProt Q07157), the “log2 ratio” value is 0.0718 (inactive).
As to FLYWCH1 C173 (UniProt Q4VC44), the “log2 ratio” value is -0.0462 (inactive).
As to UniProt P62834_C141, the “log2 ratio” value is 0.00921 (inactive).
As to UniProt Q02040_C549, the “log2 ratio” value was 1.74 (active).
For HMGCS1 C86 (UniProt Q01581) the value was 0.0742 (inactive); for RRP12 C261 (UniProt Q5JTH9), 0.53 (inactive); for UniProt Q15365_C158, 0.366 (inactive).
Next, UniProt Q08170_C115: -0.0754 (inactive); GEN1 C668 (UniProt Q17RS7): 0.0186 (inactive).
As for EEF1A2 C326 (UniProt Q05639), the “log2 ratio” value was 0.25 (inactive).
Next, HNRNPH2 C34 (UniProt P55795): 0.0589 (inactive).
Consider UniProt Q14574_C804, for which the “log2 ratio” value was 0.812 (inactive).
Next, PMS2 C798 (UniProt P54278): -0.143 (inactive); UniProt Q12905_C271: 0.137 (inactive).
Consider AKIRIN2 C3 (UniProt Q53H80), for which the “log2 ratio” value is 1.11 (active).
Next, AP1B1 C129 (UniProt Q10567): 0.414 (inactive); UniProt Q13247_C121: -0.0624 (inactive).
Regarding PPP2R5D C17 (UniProt Q14738), the “log2 ratio” value is 0.818 (inactive).
FHL1 C10 (UniProt Q13642): the “log2 ratio” value is -0.136 (inactive).
For UniProt Q15042_C335 the value was 0.153 (inactive).
As to DYNC1H1 C4510 (UniProt Q14204), the “log2 ratio” value was 0.182 (inactive).
As to UniProt Q13155_C23, the “log2 ratio” value is 1.24 (active).
Next, NUMA1 C375 (UniProt Q14980): -0.109 (inactive).
As to OGDH C802 (UniProt Q02218), the “log2 ratio” value was -0.0839 (inactive).
As to YARS C250 (UniProt P54577), the “log2 ratio” value was 0.0441 (inactive).
For SUCLG1 C172 (UniProt P53597), the “log2 ratio” value was 1.72 (active).
For UniProt P60709_C217 the value was 0.0537 (inactive); for DST C7524 (UniProt Q03001), 0.174 (inactive).
Turning to DDX39B C198 (UniProt Q13838), the “log2 ratio” value was -0.129 (inactive).
